Measured values from the supplement of paper PMC11732987, “Enantioselective OTUD7B fragment discovery through chemoproteomics screening and high-throughput optimisation” (Communications Chemistry, 2025).

Columns and labels:
Test in all cases: log2 ratio of Biotin-Ahx-Ub-VS probe labelling (fragment/DMSO); higher = less target engagement (more negative = stronger competition), active = hit call of the paper (q ≤ 0.05, log2 ratio ≤ -1)
Conditions in all cases: compound concentration: 200 uM; treatment time: 3 h
USP34 = USP34 (UniProt Q70CQ2)
Procedure, shortened: (§1)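 HEK293T lysate in Tris/CHAPS/IGEPAL buffer with protease inhibitors (495 µg per sample) was given fragment at 200 µM or vehicle for 3 h, in triplicate. It then received Biotin-Ahx-Ub-VS at 0.5 µM final for 1 h. Labelled DUBs were NeutrAvidin-enriched, digested with LysC and trypsin, and run by diaPASEF LC-MS/MS. Values are average log2 fragment/vehicle ratios by unpaired t-test on global-median-normalised Spectronaut quantities of proteins with ≥2 unique peptides.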

USP36 = molecular target: T1, USP36 (UniProt Q9P275)
T1 sequence (whole entry): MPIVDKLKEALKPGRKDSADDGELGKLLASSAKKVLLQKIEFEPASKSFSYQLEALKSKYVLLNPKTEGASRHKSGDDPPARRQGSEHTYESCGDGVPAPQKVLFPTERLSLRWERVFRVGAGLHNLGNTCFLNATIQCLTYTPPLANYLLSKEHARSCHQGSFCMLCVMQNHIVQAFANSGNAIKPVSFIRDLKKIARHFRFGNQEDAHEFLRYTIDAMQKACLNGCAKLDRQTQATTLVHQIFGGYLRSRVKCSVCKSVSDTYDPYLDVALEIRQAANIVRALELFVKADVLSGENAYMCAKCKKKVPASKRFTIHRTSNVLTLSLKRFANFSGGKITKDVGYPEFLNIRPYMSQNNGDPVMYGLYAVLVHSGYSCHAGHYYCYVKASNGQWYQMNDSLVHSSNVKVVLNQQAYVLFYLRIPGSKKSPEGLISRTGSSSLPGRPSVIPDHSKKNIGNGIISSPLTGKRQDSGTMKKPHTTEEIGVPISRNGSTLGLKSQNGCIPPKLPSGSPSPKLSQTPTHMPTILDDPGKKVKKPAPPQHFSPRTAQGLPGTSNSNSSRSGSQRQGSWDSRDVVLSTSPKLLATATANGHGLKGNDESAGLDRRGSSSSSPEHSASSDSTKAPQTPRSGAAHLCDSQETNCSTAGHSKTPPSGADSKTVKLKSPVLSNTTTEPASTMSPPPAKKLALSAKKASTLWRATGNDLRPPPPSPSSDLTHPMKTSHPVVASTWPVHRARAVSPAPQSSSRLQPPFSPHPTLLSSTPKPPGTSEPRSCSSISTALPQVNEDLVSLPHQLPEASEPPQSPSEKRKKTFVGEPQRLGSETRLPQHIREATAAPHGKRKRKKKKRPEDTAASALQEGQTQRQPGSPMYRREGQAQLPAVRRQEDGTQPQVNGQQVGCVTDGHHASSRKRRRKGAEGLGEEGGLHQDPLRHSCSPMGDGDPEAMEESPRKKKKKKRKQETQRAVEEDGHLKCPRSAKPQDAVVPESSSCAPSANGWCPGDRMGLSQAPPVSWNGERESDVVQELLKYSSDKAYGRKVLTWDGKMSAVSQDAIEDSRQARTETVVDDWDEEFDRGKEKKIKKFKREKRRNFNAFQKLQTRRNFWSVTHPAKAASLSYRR
Procedure, shortened: as §1

USP38 = molecular target: T2, USP38 (UniProt Q8NB14)
T2 sequence (whole entry): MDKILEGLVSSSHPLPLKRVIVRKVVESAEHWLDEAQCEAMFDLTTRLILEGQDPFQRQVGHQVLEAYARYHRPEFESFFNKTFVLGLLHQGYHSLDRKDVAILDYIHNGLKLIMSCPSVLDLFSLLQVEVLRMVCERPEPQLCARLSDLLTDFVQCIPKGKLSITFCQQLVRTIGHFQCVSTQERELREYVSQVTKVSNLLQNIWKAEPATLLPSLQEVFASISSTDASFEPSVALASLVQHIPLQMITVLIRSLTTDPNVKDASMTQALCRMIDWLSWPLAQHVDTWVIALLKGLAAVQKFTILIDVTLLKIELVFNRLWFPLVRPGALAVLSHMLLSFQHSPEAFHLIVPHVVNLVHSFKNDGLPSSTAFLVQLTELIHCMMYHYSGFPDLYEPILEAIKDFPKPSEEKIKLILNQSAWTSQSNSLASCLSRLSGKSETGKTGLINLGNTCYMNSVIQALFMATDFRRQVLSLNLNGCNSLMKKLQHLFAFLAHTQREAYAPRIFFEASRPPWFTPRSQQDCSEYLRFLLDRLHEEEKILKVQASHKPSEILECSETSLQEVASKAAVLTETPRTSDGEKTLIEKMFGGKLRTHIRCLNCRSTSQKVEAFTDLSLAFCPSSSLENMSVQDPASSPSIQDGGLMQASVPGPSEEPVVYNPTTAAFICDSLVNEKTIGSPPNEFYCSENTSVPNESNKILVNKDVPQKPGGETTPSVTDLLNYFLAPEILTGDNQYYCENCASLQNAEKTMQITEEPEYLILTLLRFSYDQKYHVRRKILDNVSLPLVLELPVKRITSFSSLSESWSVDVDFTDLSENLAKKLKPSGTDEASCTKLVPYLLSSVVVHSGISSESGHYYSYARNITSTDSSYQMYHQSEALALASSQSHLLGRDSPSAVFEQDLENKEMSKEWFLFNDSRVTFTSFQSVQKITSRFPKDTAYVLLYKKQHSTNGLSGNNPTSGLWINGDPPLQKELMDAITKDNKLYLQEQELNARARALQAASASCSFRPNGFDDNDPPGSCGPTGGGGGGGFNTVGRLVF
Procedure, shortened: as §1

USP39 = molecular target: T3, USP39 (UniProt Q53GS9)
T3 sequence (whole entry): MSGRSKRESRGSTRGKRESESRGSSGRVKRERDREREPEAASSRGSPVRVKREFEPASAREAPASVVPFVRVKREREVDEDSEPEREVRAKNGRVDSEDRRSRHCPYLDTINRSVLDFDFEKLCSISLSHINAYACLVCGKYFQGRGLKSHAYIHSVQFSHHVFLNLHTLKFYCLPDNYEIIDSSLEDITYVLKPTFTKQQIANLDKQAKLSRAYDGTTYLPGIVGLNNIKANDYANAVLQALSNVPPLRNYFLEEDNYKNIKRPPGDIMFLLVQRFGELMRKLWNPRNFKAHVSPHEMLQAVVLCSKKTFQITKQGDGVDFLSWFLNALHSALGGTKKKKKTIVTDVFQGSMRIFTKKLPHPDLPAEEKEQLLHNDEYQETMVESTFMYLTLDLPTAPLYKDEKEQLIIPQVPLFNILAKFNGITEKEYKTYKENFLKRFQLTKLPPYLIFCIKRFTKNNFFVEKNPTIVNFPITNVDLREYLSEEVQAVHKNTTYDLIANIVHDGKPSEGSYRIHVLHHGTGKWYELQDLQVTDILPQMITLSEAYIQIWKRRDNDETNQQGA
Procedure, shortened: as §1

USP4 = molecular target: T4, USP4 (UniProt Q13107)
T4 sequence (whole entry): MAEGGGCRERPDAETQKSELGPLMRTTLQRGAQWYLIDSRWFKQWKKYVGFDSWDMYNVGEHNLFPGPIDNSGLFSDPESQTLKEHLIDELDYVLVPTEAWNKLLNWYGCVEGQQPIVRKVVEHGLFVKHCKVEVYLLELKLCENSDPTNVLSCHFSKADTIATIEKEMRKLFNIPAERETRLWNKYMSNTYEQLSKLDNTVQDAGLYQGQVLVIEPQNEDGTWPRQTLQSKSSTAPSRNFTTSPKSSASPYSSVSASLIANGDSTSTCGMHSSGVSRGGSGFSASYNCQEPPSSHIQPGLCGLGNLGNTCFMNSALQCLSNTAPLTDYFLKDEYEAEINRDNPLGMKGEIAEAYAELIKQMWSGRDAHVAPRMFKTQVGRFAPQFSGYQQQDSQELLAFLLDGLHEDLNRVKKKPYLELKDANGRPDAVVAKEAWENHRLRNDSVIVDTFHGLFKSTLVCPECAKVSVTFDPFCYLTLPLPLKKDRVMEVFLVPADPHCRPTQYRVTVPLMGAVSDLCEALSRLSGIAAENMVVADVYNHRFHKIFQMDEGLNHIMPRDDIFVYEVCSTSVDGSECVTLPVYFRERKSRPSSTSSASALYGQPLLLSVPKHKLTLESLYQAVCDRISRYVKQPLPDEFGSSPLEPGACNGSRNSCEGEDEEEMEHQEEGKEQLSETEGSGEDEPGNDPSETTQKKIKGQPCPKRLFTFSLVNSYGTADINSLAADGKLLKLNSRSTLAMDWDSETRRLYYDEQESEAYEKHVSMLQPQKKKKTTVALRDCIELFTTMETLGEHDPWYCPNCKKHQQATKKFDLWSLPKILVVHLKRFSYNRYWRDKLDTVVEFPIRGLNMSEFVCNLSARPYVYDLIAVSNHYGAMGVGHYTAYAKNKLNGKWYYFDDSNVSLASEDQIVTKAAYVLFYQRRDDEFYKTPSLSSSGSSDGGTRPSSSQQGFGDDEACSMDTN
Procedure, shortened: as §1

Measured: log2 ratio of Biotin-Ahx-Ub-VS probe labelling

USP34, sequence (Q70CQ2 whole entry, the tested form may be a part): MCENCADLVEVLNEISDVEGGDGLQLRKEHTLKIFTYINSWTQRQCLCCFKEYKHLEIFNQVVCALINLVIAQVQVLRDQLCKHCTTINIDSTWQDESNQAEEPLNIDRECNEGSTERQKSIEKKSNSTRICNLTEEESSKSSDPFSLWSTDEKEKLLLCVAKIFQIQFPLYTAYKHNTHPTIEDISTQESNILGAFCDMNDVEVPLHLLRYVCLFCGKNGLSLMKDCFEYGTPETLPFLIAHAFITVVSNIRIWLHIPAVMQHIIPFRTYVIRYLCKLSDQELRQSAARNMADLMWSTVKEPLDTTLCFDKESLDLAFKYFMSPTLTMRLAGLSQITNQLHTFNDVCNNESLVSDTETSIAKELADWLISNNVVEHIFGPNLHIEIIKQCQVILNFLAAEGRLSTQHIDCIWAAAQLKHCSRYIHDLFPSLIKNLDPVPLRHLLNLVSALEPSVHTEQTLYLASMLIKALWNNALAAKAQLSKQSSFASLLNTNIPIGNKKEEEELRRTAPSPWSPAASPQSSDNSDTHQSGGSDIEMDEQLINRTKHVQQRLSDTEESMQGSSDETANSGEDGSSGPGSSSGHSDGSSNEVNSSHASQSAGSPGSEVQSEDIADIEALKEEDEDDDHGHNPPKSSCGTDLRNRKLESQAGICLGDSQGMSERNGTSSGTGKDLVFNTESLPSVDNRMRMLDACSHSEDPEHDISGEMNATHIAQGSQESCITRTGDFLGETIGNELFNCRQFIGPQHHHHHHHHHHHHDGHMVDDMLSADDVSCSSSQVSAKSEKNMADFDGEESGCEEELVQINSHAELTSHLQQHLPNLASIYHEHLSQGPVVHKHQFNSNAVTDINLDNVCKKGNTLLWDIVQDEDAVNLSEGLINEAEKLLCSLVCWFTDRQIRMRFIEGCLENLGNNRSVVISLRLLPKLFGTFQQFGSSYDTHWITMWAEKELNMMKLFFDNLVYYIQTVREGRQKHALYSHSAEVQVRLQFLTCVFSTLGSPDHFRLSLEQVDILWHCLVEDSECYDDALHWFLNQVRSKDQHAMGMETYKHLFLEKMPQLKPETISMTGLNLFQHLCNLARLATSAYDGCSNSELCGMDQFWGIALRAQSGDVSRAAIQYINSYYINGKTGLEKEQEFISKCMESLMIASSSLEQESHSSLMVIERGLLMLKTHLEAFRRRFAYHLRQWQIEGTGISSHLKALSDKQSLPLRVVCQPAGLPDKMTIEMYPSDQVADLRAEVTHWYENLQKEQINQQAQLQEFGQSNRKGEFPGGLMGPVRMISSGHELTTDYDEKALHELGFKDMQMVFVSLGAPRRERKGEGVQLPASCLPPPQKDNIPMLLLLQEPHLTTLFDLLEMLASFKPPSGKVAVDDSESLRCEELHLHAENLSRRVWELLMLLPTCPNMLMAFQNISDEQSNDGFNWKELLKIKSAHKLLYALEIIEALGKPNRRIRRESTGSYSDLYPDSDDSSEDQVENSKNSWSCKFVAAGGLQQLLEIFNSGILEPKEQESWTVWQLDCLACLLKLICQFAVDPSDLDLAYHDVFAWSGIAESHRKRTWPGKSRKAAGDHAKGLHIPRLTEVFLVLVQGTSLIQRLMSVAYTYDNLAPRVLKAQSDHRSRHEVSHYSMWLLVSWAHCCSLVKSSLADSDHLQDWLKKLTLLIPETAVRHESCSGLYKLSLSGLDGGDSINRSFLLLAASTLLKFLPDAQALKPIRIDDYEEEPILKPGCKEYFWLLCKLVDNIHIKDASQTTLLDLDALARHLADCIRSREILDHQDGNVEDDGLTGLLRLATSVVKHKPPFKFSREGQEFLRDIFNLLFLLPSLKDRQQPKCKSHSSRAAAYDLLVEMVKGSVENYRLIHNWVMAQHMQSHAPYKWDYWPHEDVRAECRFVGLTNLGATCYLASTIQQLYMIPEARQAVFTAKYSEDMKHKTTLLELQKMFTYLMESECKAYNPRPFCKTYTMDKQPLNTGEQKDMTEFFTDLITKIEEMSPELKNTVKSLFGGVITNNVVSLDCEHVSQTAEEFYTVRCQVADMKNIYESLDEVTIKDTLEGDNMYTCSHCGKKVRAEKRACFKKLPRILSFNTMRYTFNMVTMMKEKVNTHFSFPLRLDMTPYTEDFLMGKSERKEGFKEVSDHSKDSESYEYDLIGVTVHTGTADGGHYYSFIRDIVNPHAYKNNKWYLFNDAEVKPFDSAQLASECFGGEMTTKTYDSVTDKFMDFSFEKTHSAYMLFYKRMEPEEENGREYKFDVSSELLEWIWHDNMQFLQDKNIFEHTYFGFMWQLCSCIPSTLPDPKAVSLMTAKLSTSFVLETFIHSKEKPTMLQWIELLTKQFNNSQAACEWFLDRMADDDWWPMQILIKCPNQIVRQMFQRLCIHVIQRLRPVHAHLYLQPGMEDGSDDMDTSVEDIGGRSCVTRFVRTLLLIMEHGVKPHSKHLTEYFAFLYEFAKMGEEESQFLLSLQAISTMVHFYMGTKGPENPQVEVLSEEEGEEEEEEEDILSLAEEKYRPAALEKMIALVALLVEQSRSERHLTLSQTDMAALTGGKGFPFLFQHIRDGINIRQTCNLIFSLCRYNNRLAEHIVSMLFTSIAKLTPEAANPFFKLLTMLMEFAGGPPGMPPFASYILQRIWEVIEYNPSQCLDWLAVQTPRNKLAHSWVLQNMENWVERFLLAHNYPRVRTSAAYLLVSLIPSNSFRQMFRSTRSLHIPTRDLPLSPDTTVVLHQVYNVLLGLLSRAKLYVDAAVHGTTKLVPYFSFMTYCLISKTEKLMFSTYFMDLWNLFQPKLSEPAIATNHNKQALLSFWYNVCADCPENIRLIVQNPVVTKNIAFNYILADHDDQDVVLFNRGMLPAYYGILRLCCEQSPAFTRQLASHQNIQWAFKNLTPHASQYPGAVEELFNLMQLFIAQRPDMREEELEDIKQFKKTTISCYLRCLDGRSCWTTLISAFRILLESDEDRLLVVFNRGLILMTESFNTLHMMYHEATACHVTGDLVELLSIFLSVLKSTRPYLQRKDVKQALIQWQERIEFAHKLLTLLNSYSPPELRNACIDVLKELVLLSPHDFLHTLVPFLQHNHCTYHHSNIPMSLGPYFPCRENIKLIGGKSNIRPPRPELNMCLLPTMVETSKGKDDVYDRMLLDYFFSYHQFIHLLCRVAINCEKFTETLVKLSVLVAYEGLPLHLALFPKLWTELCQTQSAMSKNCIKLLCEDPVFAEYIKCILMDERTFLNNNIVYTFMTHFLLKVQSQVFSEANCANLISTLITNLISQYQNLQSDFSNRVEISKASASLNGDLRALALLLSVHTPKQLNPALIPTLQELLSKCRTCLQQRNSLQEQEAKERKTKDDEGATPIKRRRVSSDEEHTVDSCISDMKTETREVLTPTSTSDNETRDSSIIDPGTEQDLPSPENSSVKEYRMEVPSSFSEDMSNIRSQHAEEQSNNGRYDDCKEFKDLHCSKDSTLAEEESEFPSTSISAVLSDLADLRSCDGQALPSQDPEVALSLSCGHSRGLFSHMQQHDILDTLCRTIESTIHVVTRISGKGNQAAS

O=C(CCl)Nc1cc(Cl)ccc1-n1cncn1
inactive: USP34 -0.448 | USP36 -0.325 | USP38 -0.932 | USP39 0.142 | USP4 -0.712
